Reference: PubChem BioAssay AID1209 (Sanford-Burnham Center for Chemical Genomics, 2008)
Among all 190,000 compounds or so, about 810 (0.43%) were called active. Cut-off read from the data, not from the text of the source: active = inhibition above about 50%; inactive = the rest. The list comes from a sample in which actives are over-represented; it also holds similar structures and randomly drawn compounds.

Target: Mannose-6-phosphate isomerase (Homo sapiens) (UniProt P34949)
Test: MPI enzyme activity inhibition – biochemical, fluorescence intensity, coupled assay, primary screen (AID 1209);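 note: plate controls were DMSO vehicle for no effect and wells lacking substrate for full effect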
Conditions: purified PMI enzyme, at 20 µM, hits give high values

Chain of Mannose-6-phosphate isomerase (Homo sapiens) (P34949 whole entry, looked up): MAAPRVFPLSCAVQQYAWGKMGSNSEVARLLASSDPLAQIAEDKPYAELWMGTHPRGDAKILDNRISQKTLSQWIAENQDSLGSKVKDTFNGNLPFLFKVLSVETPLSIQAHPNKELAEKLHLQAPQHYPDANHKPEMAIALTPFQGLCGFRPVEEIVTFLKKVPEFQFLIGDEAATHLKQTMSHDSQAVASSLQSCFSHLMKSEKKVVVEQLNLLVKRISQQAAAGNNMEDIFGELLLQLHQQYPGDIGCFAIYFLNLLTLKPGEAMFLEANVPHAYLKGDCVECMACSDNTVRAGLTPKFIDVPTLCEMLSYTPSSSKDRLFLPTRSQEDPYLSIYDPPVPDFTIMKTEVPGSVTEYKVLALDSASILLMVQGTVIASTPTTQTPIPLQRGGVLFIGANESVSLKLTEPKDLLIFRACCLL

inhibition, inactive:
Cc1ccc(C(=O)c2ccccc2C(=O)OCC(=O)NCC2CCCO2)cc1 (stereo unspecified) 1.4%, O=C(CSc1nc2cc([N+](=O)[O-])ccc2n1-c1ccccc1)NCc1ccc2c(c1)OCO2 23.9%, COc1ccc(N=Cc2c(O)ccc3ccccc23)cc1 37%, Cc1ccc(C(=O)OCC(=O)Nc2sc3c(c2C#N)CCCC3)cc1NC(=O)c1ccco1 1.3%, O=C(CCS(=O)(=O)c1ccccc1)N1CCOCC1 -8.2%, O=C(CCc1ccccc1)Nc1cccc(NC(=O)CCc2ccccc2)c1 13.7%, COc1cc(C(=O)N/N=C(\C)c2ccc3c(c2)OCO3)cc(OC)c1OC 2.6%, NC(=S)Nc1cccc2cc3ccccc3cc12 -8.8%, O=C(O)c1ccc(-c2nc(-c3ccc(Cl)c(Cl)c3)cs2)cc1 -3.3%, NS(=O)(=O)c1ccc(NC(=O)C2(c3ccccc3)CCCC2)cc1 1.9%, COc1ccc(C2CC(C(F)(F)F)n3nc(C(=O)NCCCn4ccnc4)cc3N2)cc1OC (stereo unspecified) 41.3%, COc1ccc(OC)c(-c2oc3ccccc3c(=O)c2O)c1 -5.6%, CN(C)C(=O)COc1ccc(Br)cc1 8.1%, COc1ccc(/C=N/Nc2cc(OC)ncn2)cc1 14.3%, Cc1cc(N2CCOCC2)nc2ccc(NC(=O)C3CCC(C)CC3)cc12 (stereo unspecified) -6%, Cc1ccccc1NC(=O)C1c2cccc[n+]2CC(=O)N1Cc1ccc2c(c1)OCO2 (stereo unspecified) -17.8%, COc1cccc(S(=O)(=O)N2CCOCC2)c1 1.2%, Cc1ccc(NC(=O)N(CCCN2CCOCC2)Cc2cccnc2)cc1C -1.1%, CCN=c1scc(C)n1/N=C/c1cc(Br)c(O)c(Br)c1 -24.9%, COC(=O)c1ccccc1NC(=S)N1CCN(c2ccccn2)CC1 7.2%, COC(=O)C(C(=O)OC)c1ccc(-n2cccc2)cc1 11%, COC(=O)c1c(NC(=O)C2CC=CCC2C(=O)O)sc(C(N)=O)c1C (stereo unspecified) 7.3%, CCCCNC(=O)CCC(=O)NNc1nc2ccccc2c2nc(C)nn12 6.3%, CCOC(=O)c1c(C)oc2c1c(C(c1ccncc1)N1CCOCC1)c(O)c1ccccc12 (stereo unspecified) 21%, Fc1ccc(COc2ccc(/C=N/n3cnnc3)cc2)cc1 -3.3%, CC(C)(C)CC(C)(C)NC(=S)Nc1ccc2nc(-c3ccccn3)c(-c3ccccn3)nc2c1 -21.7%, O=C(c1cnn(-c2ccccc2)c1)c1ccccc1O 19.7%, CC(C)(C)c1ccc(C(=O)NNC(=S)NCC2CCCO2)cc1 (stereo unspecified) -0.9%, Nc1cnc(Br)cc1Br -8.6%, Cc1ccc(-c2nnc3sc(C4COc5ccccc5O4)nn23)cc1 (stereo unspecified) 3.9%, Cc1cc(C)cc(Nc2cc(=O)n(C3CCCCC3)c(=O)[nH]2)c1 12.2%, CCOC(=O)c1cc2sccc2n1CC(=O)Nc1ccc(OC)cc1OC 16%, Cc1c(Cl)c(C(=O)NC2CCCC2)nn1C -11.9%, NC(=O)c1cc2cc(Cc3ccccc3Cl)ccc2oc1=O -1.2%, COc1ccc(C2CC(c3ccccc3)=NN2C(=S)Nc2ccccc2)cc1 (stereo unspecified) 9.4%, CCN1CCCC1CNC(=O)CSc1cc(=O)n(C)c2cc(Cl)ccc12 (stereo unspecified) -0.3%, CC(=O)NC1C(=O)N=C(SCC(=O)NC2CCCCC2)NC1=O (stereo unspecified) -8.4%, CCOC(=O)c1sc(N)c(C(=O)OC)c1C 7%, COc1ccccc1-n1cnnc1SCC(=O)Nc1cccc(S(=O)(=O)N2CCCCC2)c1 7.9%, CCOC(=O)c1ccc(-n2c(N)c(C(=O)NCC3CCCO3)sc2=S)cc1 (stereo unspecified) 31.5%, N=C1C(c2ccccc2)=C(O)CN1c1cccc(S(N)(=O)=O)c1 10.1%, CCN1C(=O)C(CC(=O)Nc2ccc(OC)cc2)N(CCc2ccc(OC)cc2)C1=S (stereo unspecified) -4.1%, CCOc1cc(-c2nc(-c3ccccc3)c(-c3cc([N+](=O)[O-])ccc3C)[nH]2)ccc1O 14.4%, CC(C)(C)c1ccc(C(=O)CSc2nc3ccccc3c(=O)[nH]2)cc1 -6.3%, Cc1ccccc1C(=O)Nc1sc(C)c(C)c1C(=O)c1ccccc1 13.9%, O=S(=O)(/C=C/c1ccccc1)N1CCN(Cc2ccccc2)CC1 -1.6%, CN(C)c1ccc(C(=O)OCc2ccccc2)cc1 16%, CCC1(c2ccccc2)NC(=O)N(Cc2ccc(C(=O)OC)cc2)C1=O (stereo unspecified) 4.1%, Cc1cc(SCC(=O)N/N=C/c2ccc(O)cc2O)c(C)cc1Br -12.7%, CCOC(=O)c1c(N)sc2c1CCCC2 5.6%, O=c1cc(CN2CCOCC2)c2c(ccc3ccccc32)o1 1.2%, O=C1COc2ccc(C(=O)/C=C/c3ccccc3)cc2N1 7.8%, Cc1onc(-c2ccccc2Cl)c1C(=O)NC(=S)NCCc1ccccc1 11.7%, COc1cccc(C(c2sc3nc(C)nn3c2O)N2CCC3(CC2)OCCO3)c1 (stereo unspecified) 5.1%, Cc1ccc(C)c(C(C)NC(=O)c2ccccc2Br)c1 (stereo unspecified) -5.5%

inhibition, active:
O=C(NC1CCCCC1)c1sc(=S)n2c1[nH]c(=O)c1ccccc12 51.2%, CCN1CCc2c(C#N)c(NCc3ccccc3)nc(NCCO)c2C1 52.6%, COC1=C(N)C(=O)c2nc(-c3nc(C(=O)O)c(C)c(-c4ccc(OC)c(OC)c4O)c3N)ccc2C1=O 56%, Cc1ccc(OCC(=O)Nc2ccc(-c3nc4ncccc4o3)cc2)c(C)c1 97.8%, O=C(CSc1ccc([N+](=O)[O-])cc1)Nc1cccc(S(=O)(=O)Nc2ccccc2F)c1 62.2%, O=C1Nc2ccccc2C12Nc1ccccc1S2 (stereo unspecified) 58.7%, CCOc1cc2c(C#N)c(N3CCCCC3)nc(N)c2c(N)n1 62.4%, CCOC(=O)c1c(C)oc2c1c1c(c3ccccc32)OCN(Cc2cccnc2)C1 71.9%, CCN(CC)CCN(C(=O)c1cccc([N+](=O)[O-])c1)c1nc2ccc(OC)cc2s1 56.7%, O=c1cc(-c2ccc(O)c(O)c2)oc2c(C3O[C@H](CO)[C@@H](O)[C@H](O)[C@H]3O)c(O)cc(O)c12 (stereo partly specified) 51.9%, CC(=O)C1=C(c2ccc(Br)cc2)C(=O)c2ccccc2C1=O 80.3%
